Measured values reported in PubChem BioAssay AID1030 (National Center for Advancing Translational Sciences (NCATS), 2008).
About 16,000 (7.3%) of roughly 220,000 compounds were called active. Entries that show only a call come without a potency. Inconclusive results (about 25%) are left out. This excerpt belongs to a sample that is enriched for actives. Values without a mark were called inactive. Calls follow the shape of the dose curve; as a rule, active = well fitted inhibition curve with a large enough effect (not every such curve was filed as active); inconclusive = small, poorly fitted or top-dose-only effect, or another doubt; inactive = no such curve, though single readings can be large or run the other way.
Potency is read from the fitted curve at half-maximal effect.

What follows are molecules tested against Aldehyde dehydrogenase 1A1 (Homo sapiens) (UniProt P00352) (assay: qHTS Assay for Inhibitors of Aldehyde Dehydrogenase 1 (ALDH1A1)). Settings: Purified ALDH1A1, NADH fluorescence, propionaldehyde substrate; series mostly up to 75.3 µM.
Chain of Aldehyde dehydrogenase 1A1 (Homo sapiens) (P00352 whole entry, looked up): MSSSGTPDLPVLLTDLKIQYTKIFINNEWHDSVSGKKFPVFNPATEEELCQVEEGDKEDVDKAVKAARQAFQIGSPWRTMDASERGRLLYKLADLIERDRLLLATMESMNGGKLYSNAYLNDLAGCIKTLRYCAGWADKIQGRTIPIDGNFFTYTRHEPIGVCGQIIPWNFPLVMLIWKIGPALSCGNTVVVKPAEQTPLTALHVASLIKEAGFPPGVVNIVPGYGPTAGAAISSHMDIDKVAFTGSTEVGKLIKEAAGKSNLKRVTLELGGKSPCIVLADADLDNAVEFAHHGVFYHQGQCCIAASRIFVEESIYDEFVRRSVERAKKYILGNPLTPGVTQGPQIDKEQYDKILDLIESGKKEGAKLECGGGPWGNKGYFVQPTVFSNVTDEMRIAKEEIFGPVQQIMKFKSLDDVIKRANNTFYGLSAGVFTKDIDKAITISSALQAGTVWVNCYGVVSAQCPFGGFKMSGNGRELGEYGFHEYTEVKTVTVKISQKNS
For `Cc1cc(N2CCOCC2)nc2ccc(NC(=S)N3CCN(Cc4ccccc4)CC3)cc12`, the Potency was “inactive”.
With `Cc1cccc(C)c1NC(=O)N1CC=C(n2c(=O)[nH]c3ccccc32)CC1` the Potency was 6.31 µM (active).
`O=C(CSc1nnnn1C1CCCC1)Nc1ccc2c(c1)OCCO2` was tested, and the Potency was 6.31 µM (active).
`O=C(CCCn1c(=O)c2sccc2n(CC(=O)NCC2CCCO2)c1=O)NCc1ccco1` (configuration not stated) was tested, and the Potency was “inactive”.
In the case of `COc1ccc(CNC(=O)C2CCN(S(C)(=O)=O)CC2)cc1`, the Potency is reported as “inactive”.
With `COc1ccc(N(CC(=O)NC2CCCC2)C(=O)CS(=O)CC(=O)Nc2ccc3c(c2)OCO3)cc1` (configuration not stated) the Potency was “inactive”.
For `COC(=O)c1ccc(NC(=O)CSc2nnc(-c3ccncc3)n2C)cc1`, the Potency was “inactive”.
In the case of `COc1ccc(C(=O)NC(=S)Nc2ccc(Cl)cn2)cc1OC`, the Potency is reported as “inactive”.
`CCCCCCCCCCCCCCCCO` was tested, and the Potency was “inactive”.
For `CC(C)CNC(=O)/C=C/C(=O)O`, the Potency was “inactive”.
In the case of `CN1CCCN(C(=O)C2CCCCC2)CC1`, the Potency is reported as “inactive”.
`CN1CCN(C(=O)N2c3ccccc3CCc3ccccc32)CC1` was tested, and the Potency was “inactive”.
In the case of `CCCc1nc2ccccc2c(C(=O)OCC(=O)c2ccc3c(c2)NC(=O)CO3)c1CC`, the Potency is reported as “inactive”.
For `C#CCOCCOCCOCCNc1nc(N2CCN(C(=O)[C@H](CCC(=O)O)n3cc(C(N)CO)nn3)CC2)nc(N2CCN(C(=O)[C@H](Cc3ccc(O)cc3)n3cc(C(N)[C@H](C)CC)nn3)CC2)n1` (some centres not stated), the Potency was “inactive”.
For `CCCCNC(=O)c1ccccc1NC(=O)c1ccccc1N(C)S(C)(=O)=O`, the Potency was 22.4 µM (active).
`CCc1ccccc1NC(=O)c1cccs1` was tested, and the Potency was 25.1 µM (active).
In the case of `CCN(CC)CCCSc1nc2ccccc2s1`, the Potency is reported as “inactive”.
`CC(N=Cc1nc(-c2ccccc2)oc1O)c1ccccc1` (configuration not stated) was tested, and the Potency was “inactive”.
In the case of `O=C(NC1CC1)c1cccc(Br)c1`, the Potency is reported as “inactive”.
With `COc1ccccc1N1CCN(C(=O)CN(Cc2ccc(Cl)cc2)S(C)(=O)=O)CC1` the Potency was “inactive”.
`c1ccc(CN2CCC(N=C3NN=C(c4ccc5c(c4)OCCO5)CS3)CC2)cc1` was tested, and the Potency was “inactive”.
In the case of `COc1ccc(N=Nc2ccc(O)c(P(=O)(c3ccccc3)c3ccccc3)c2)cc1`, the Potency is reported as “inactive”.
In the case of `CCN(CC)CCNC(=O)C1c2ccccc2C(=O)N(C)C1c1cn(C)c2ccccc12` (configuration not stated), the Potency is reported as “inactive”.
`O=C(N/N=C/c1sc(N2CCCCC2)nc1-c1cccs1)c1cccnc1` was tested, and the Potency was 31.6 µM (active).
`Cc1nn(CC#N)c(=O)n1N(C)c1ncc(C(F)(F)F)cc1Cl` was tested, and the Potency was “inactive”.
In the case of `CCc1c(C)nc2c(OC)cccc2c1Cl`, the Potency is reported as “inactive”.
With `O=C(NC1CCC(O)CC1)c1ccc(S(=O)(=O)NCc2ccco2)cc1` (configuration not stated) the Potency was “inactive”.
`CCc1ccc(NC(=O)N2CCN(c3ccccc3)CC2)cc1` was tested, and the Potency was “inactive”.
For `CC(C)(C)C1CCc2c(sc3nc(SCC(N)=O)nc(N)c23)C1` (configuration not stated), the Potency was “inactive”.
`Cc1nc(C)c(C(=O)Nc2cccc(C)c2C)o1` was tested, and the Potency was 17.8 µM (active).
`Cc1cccc(NC(=O)CSc2nnc(-c3ccco3)o2)c1` was tested, and the Potency was “inactive”.
`Cc1ccccc1-n1c(C)cc(/C=C2\NC(=O)NC2=O)c1C` was tested, and the Potency was “inactive”.
With `COc1ccccc1CSc1nc2ccccc2[nH]1` the Potency was “inactive”.
In the case of `O=C(CN1CCSCC1)N/N=C/c1ccc(F)cc1F`, the Potency is reported as 31.6 µM (active).
With `CCC(C)(C)NC(=O)C(c1ccccn1)N(C(=O)c1csnn1)c1ccccc1` (configuration not stated) the Potency was “inactive”.
For `COC(=O)CSc1nccc(-c2cccs2)n1`, the Potency was “inactive”.
`COc1cc(OC)cc(C(=O)NC(=S)N2CCN(c3ccc(C(F)(F)F)cc3[N+](=O)[O-])CC2)c1` was tested, and the Potency was “inactive”.
For `O=C(CSCc1ccc(Cl)cc1)N1CCN(Cc2ccc3c(c2)OCO3)CC1`, the Potency was “inactive”.
With `COCCNC(=S)N(Cc1cccnc1)Cc1ccc(OC)c(OC)c1` the Potency was “inactive”.
`O=C(CSc1ccc([N+](=O)[O-])cn1)Nc1ccc(N2CCOCC2)cc1` was tested, and the Potency was “inactive”.
In the case of `OCC1(Cc2ccccc2)CCN(Cc2cc3ccccc3o2)CC1`, the Potency is reported as “inactive”.
For `O=C1/C(=C\c2ccsc2)NC(=S)N1c1ccccc1`, the Potency was 28.2 µM (active).
With `O=C(NCCc1ccco1)c1nn(Cc2ccccc2)c(=O)c2ccccc12` the Potency was 17.8 µM (active).
With `O=C(CNS(=O)(=O)c1ccc(Br)s1)N1CCN(C(=O)c2ccco2)CC1` the Potency was 39.8 µM (active).
For `NS(=O)(=O)c1ccc(NC(=S)NC(=O)c2cccnc2)cc1`, the Potency was “inactive”.
In the case of `O=C1N/C(=N\N=C\c2ccco2)SC1Cc1ccc(F)cc1` (configuration not stated), the Potency is reported as “inactive”.
In the case of `O=[N+]([O-])c1ccc(N/N=C/c2ccccc2)cc1`, the Potency is reported as 14.1 µM (active).
`C[C@@]12CCC(=O)C=C1CC[C@H]1C2[C@@H](O)C[C@]2(C)[C@@H]1CC[C@@]2(O)C(=O)COC(=O)C1CCCC1` (some centres not stated) gave an activity, negative = inhibition of -0.294% [at 13.5 µM].
For `COC(=O)C1C(=O)NCC1c1ccc(C)cc1` (configuration not stated), the Potency was “inactive”.
`COc1cccc(NC(=S)N(CCc2c(C)[nH]c3ccccc23)Cc2ccco2)c1` was tested, and the Potency was “inactive”.
In the case of `COC(=O)c1ccccc1SC1CC(=O)N(c2cccc(C)c2)C1=O` (configuration not stated), the Potency is reported as 17.8 µM (active).
With `COc1ccc(N2C(=O)C(O)C2c2ccc(C)cc2)cc1` (configuration not stated) the Potency was “inactive”.
`CCc1c(C)sc(NC(=O)/C=C/c2ccc3c(c2)OCO3)c1C(=O)OC` was tested, and the Potency was “inactive”.
In the case of `N=c1c2c3c(sc2ncn1N)CCCC3`, the Potency is reported as “inactive”.
With `Cc1cc(CNC(=O)c2cccc([N+](=O)[O-])c2)c2ccccc2n1` the Potency was “inactive”.
In the case of `O=C(c1ccc(Cl)cc1)c1cnc(Nc2ccccc2)s1`, the Potency is reported as “inactive”.
For `O=C(NC(=S)Nc1cc(C(F)(F)F)ccc1N1CCOCC1)c1ccc(-c2cccc(Cl)c2)o1`, the Potency was “inactive”.
In the case of `C/C(=N/Nc1ccc(Cl)cc1)c1cnnc(-c2ccccc2)n1`, the Potency is reported as “inactive”.
With `CC(CNC(=O)c1ccc(N)cc1)NC(=O)c1ccc(N)cc1` (configuration not stated) the Potency was “inactive”.
`CC1=C(C)C(=O)OC(C(C)C2CCC3C4CC=C5CC(OC6OC(COC7OC(CO)C(O)C(O)C7O)C(O)C(O)C6O)CC(O)C5(C)C4CCC23C)C1` (configuration not stated) was tested, and the Potency was “inactive”.
In the case of `COC(=O)COc1ccc(S(=O)(=O)N2CCOCC2)cc1`, the Potency is reported as “inactive”.
In the case of `O=C(C1CC1)N1N=C2CCCCC2C1(O)C(F)(F)F` (configuration not stated), the Potency is reported as “inactive”.
`CCOC(=O)c1c(NC(=O)C2CC=CCC2C(=O)O)sc(C)c1CC` (configuration not stated) was tested, and the Potency was “inactive”.
For `Cc1ccccc1OCCC(=O)OCC(=O)NC(C)c1ccccc1` (configuration not stated), the Potency was “inactive”.
`CSc1ccccc1NC(=O)Cc1ccc(Br)cc1` was tested, and the Potency was “inactive”.
For `O=C(Nc1ccc2c(c1)OCCO2)c1ccncc1`, the Potency was “inactive”.
`CCC1(CC)NC(=O)N(Cc2nc3ccccc3s2)C1=O` was tested, and the Potency was “inactive”.
